Measurements published in PubChem BioAssay (NCI).
“And” between values parts separate entries of the source, which are not always exact repeats. Identical values can stand only once. About 83,000 compounds went through this panel and 20% of them were active in at least one assay; those are over-represented in the sample as a whole.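 Single-dose data. Exposure time 48 hours. Values below 10 considered active.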 The source made the active and inactive calls.

System: MDA-MB-468 breast
Assay: NCI-60 one-dose screen, 48 h (100 = growth as untreated, 0 = no growth, -100 = all killed)
Settings: 10 µM unless noted

Row | Compound | growth
1 | COc1ccc(/C=C2\N=C3SC=C(N)N3C2=O)cc1 | -31.9% (active)
2 | O=C1Nc2c(ccc(Cl)c2Cl)/C1=C\c1ccc(C(F)(F)F)cc1 | 92.8% (inactive)
3 | O=C(Nc1nc2ccccc2s1)c1ccc(F)cc1 | 94.1% (inactive)
4 | O=C(c1ccccc1)C(Br)C(Br)c1ccccc1 (stereo not given) | 72.3% (inactive)
5 | Cc1ccc(C(c2c(O)c3cc(Br)ccc3[nH]c2=O)c2c(O)c3cc(Br)ccc3[nH]c2=O)cc1 | 94.7% (inactive)
6 | COc1ccccc1/C=N\NC(=S)Nc1ccc(F)cc1 | 72.9% (inactive)
7 | COc1ccc2c(c1)c(-c1nc(-c3c[nH]c4ncccc34)cs1)cn2CCO | 1.57% (active)
8 | C=C1C(=O)O[C@H]2[C@H]1CC/C(COC(=O)c1cc3cc(Cl)ccc3[nH]1)=C\CC[C@@]1(C)O[C@@H]21 | -59.6% (active)
9 | CC(=O)OCC(=O)C1CCC=CC1OC(C)=O (stereo not given) | 85.6% (inactive)
10 | COc1cc(NCC(=O)Nc2cc(Nc3cccc(C(F)(F)F)c3)ncn2)c(Cl)c(OC)c1Cl | 101% (inactive)
11 | O=C(NCCCCO)c1cncnc1Nc1ccc2c(ccn2Cc2cccc(F)c2)c1 | 67% (inactive)
12 | CCN(CC)c1ccc2c(cc1=O)[C@@H](NC(C)=O)CCc1cc(OC)c(OC)c(OC)c1-2 | 36.9% (inactive)
13 | Cn1ccc2c(c1=O)C(=O)c1nccc3c1c-2nc1ccccc13 | -84.6% (active)
14 | COc1cccc(-c2nn(-c3ccccc3)cc2-c2ccnc(NCCNS(=O)(=O)c3ccc(C(F)(F)F)cc3)c2)c1 | 9.78% (active)
15 | COc1cc2c3c(n(C4CCNCC4)c(=O)c2cc1OC)-c1cc2c(cc1C3=O)OCO2 | -81% (active)
16 | CN(CCC#N)c1ccc(/C=C2\NC(=O)NC2=O)cc1 | 110% (inactive)
17 | Cc1cc(NC(=O)c2cnc(N3CCN(CCOCCOCCOCCOCCC(=O)N[C@H](C(=O)N4C[C@H](O)C[C@H]4C(=O)N[C@@H](C)c4ccc(-c5scnc5C)cc4)C(C)(C)C)CC3)cn2)c2ncccc2c1 | -57.9% (active)
18 | CCOc1ccc(/C=N/Nc2cc(C)nc3ccc(Cl)cc23)cc1 | -9.24% (active)
19 | Cc1nn(-c2ccccc2)c2nc3c(c(-c4ccc(Cl)cc4)c12)CNC1(CCSCC1)N3 | 93.1% (inactive)
20 | C=CCn1c(SCC(=O)Nc2ccc(C(=O)/C=C/c3ccc(Cl)cc3)cc2)nnc1-c1ccc(Cl)c(Cl)c1 | 81.5% (inactive)

Row | Compound | growth
21 | FC(F)(F)Oc1cccc(-c2cc(NCCCCCCNc3cc(-c4cccc(OC(F)(F)F)c4)nc4ccc(N5CCCC5)cc34)c3cc(N4CCCC4)ccc3n2)c1 | -68.1% (active)
22 | Cc1c(-c2cnc3ccc(Cl)cc3c2C(=O)O)nnn1-c1ccc(Cl)cc1 | 110% (inactive)
23 | O=C1/C(=C/c2ccccn2)NC(=S)N1c1ccccc1Cl | 36% (inactive)
24 | O=c1c2cc(F)ccc2sc2c(Nc3cccnc3)nc3ccccc3c12 | 76.4% (inactive)
25 | CCOC(=O)CC1C(COC(=O)NC)OC(n2cnc3c(NC(=O)Nc4ccccc4)ncnc32)C1O[Si](C)(C)C(C)(C)C (stereo not given) | 61.9% (inactive)
26 | Cc1ccc(C)c2c1CCC2=O | 63.4% (inactive)
27 | C#CCOCC1CN(C)C(=O)O1 (stereo not given) | 118% (inactive)
28 | OCCNCCCOc1ccc2ncnc(Nc3ccc(Oc4cccc(C(F)(F)F)c4)c(Cl)c3)c2c1 | -64.6% (active)
29 | Nc1ccc(Nc2nccc(-c3ccc4ccccc4c3)n2)cc1 | -10.6% (active)
30 | C=CCC(CCCC)(C(=O)OCC)C(=O)OCC | 107% (inactive)
31 | CCCCNC(=O)c1ccc2c(c1)nc(-c1ccccc1)n2C1CCCCC1 | 123% (inactive)
32 | O=[N+]([O-])c1cc(S(=O)(=O)Oc2ccccc2)ccc1Cl | -78.1% (active)
33 | O=C1NC(=S)S/C1=C\c1cc(Br)ccc1O | 112% (inactive)
34 | OCCOCCN(Cc1ccccn1)Cc1cc(I)cc(I)c1O | 88% (inactive)
35 | CCn1c2ccccc2c2cc(C(O)c3cccc4ncccc34)ccc21 (stereo not given) | 14.2% (inactive)
36 | O=C(CSc1ccc2nnc(-c3cccc(F)c3)n2n1)Nc1ccc2c(c1)OCO2 | 23% (inactive)
37 | CCN(c1cc(-c2ccc(CN3CCC(/C=C/S(=O)(=O)c4ccccc4)CC3)cc2)cc(C(=O)NCc2c(C)cc(C)[nH]c2=O)c1C)C1CCOCC1 | 55.9% (inactive)
38 | ON=C1CCCCCCCC1 | 102% (inactive) and 107% (inactive)
39 | COc1ccc(C(=O)/C=C/c2c[n+](=O)c3ccc(F)cc3n2[O-])cc1 | 101% (inactive)
40 | Cc1ccc(-c2nc3nc(-c4ccccc4)nc(N4CCNCC4)c3o2)cc1 | -87.2% (active)
